Growth data for nine compounds are collected here from PubChem BioAssay (NCI).

About 83,000 compounds went through this panel and 20% of them were active in at least one assay; those are over-represented in the sample as a whole.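 Negative percent growth values reflect cell death: -40 means 40% of the cells present at the start died, and -100 means all died.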 A number with no mark means an inactive call. Calls of active or inactive are those of the source. How the source made its calls: active means growth percent below 10; inactive means the rest.

Common to all, as to assay: NCI-60 one-dose screen, 48 h (100 = growth as untreated, 0 = no growth, -100 = all killed)
What all share (conditions): 10 µM unless noted

For assay [1], the system named is NCI-H23 lung.
The subject of assay [2] is NCI-H226 lung.
Assay [3] deals with NCI-H322M lung.
The subject of assay [4] is HOP-62 NSCLC.
Assay [5] concerns NCI-H460 lung.
Assay [6] concerns HOP-92 NSCLC.
In assay [7] the test system is NCI-H522 lung.
Assay [8] relates to A549/ATCC NSCLC.
Assay [9] relates to 786-0 renal.
The test system of assay [10] is COLO 205 colon.
For assay [11], the system named is DU-145 prostate.
The test system of assay [12] is MALME-3M melanoma.
The subject of assay [13] is MDA-MB-231 breast.
For assay [14], the system named is SF-268 CNS.
Assay [15] concerns SF-295 CNS.
The test system of assay [16] is SF-539 CNS.
In assay [17] the test system is M14 melanoma.
Assay [18] has as its system K-562 leukemia.
Assay [19] deals with RXF 393 renal.

As for `CCc1ccc(C2=C(O)C(=O)C(c3ccc(CC)cc3)=C(O)C2=O)cc1`, the growth in assay [1] was -17.4% (active); in assay [2], -3.98% (active); in assay [3], -19.6% (active); in assay [4] it was -12.8% (active); in assay [5], -19.8% (active); in [6], -47.9% (active). Besides, the growth is -20.7% (active) in assay [7]; -58.3% (active) in [8]; 0.0366% (active) in assay [9]; 5.7% (active) in assay [10]; 13.8% in [11]; -15.1% (active) in assay [12]. The growth in assay [13] is -0.828% (active); in assay [14] it was 0.61% (active); in assay [15] it was -27.2% (active); in [16], -71.8% (active); in assay [17], 4.98% (active).

Take `CC1CCC(n2cnc3c(Cl)ncnc32)O1` (centres undefined): the growth in [1] is 89.5%; in [2] it was 95.9%; in assay [3] it was 86.3%; in [4], 91.2%; in assay [5], 101%; in [6] it was 75.5%. For the same compound, the growth in assay [7] was 82.9%; in assay [8], 106%; in assay [9], 98.1%; in assay [10], 104%; in [11], 112%; in assay [12], 88.5%. Further, the growth in assay [13] is 105%; in assay [14] it was 105%; in assay [15], 95.5%; in [16], 97.5%.

For the compound `CCc1nc2ccc(Cc3ccc(C(=O)NO)cc3)cc2c(=O)n1CCc1ccccc1`, the growth in assay [1] is -67.9% (active); in [2] it was -28.5% (active); in [3], 12.1%; in assay [4] it was -43.4% (active); in [5] it was 0.149% (active); in [6], -29.5% (active). Besides, the growth in [7] is -86.5% (active); in [8] it was -41.7% (active); in assay [9] it was -58.3% (active); in assay [10] it was -69.7% (active); in assay [11], 2.78% (active); in assay [18], 1.5% (active). Also, the growth in assay [13] was -24% (active); in assay [19] it was -66.6% (active); in assay [14], -48.5% (active); in assay [15] it was -79.1% (active); in assay [16], -43.1% (active); in assay [17] it was -63.8% (active).

For the compound `N#Cc1c(NC(=O)c2ccco2)[n+]([O-])c2cc(F)c(F)cc2[n+]1[O-]`, the growth in [1] is 82.7%; in assay [2], 103%; in assay [3], 103%; in assay [4], 120%; in assay [5], 106%; in assay [6], -4.85% (active). In addition, the growth is 59.2% in assay [7]; 97.1% in assay [8]; 98.5% in assay [9]; 98.3% in assay [10]; 76.1% in assay [11]; 56.6% in [18]. The growth in [12] is 116%; in assay [13] it was 96.7%; in assay [14] it was 89.7%; in [15], 106%; in [16], 74.8%; in assay [17], 112%.

For `OCCNC(=S)Nc1ccc(-c2nc(N3C[C@H]4CC[C@@H](C3)O4)c3cccn3n2)cc1`, the growth is 17.4% in [1]; 0.203% (active) in assay [2]; 19.3% in [3]; -14.3% (active) in assay [4]; 11% in assay [5]; -21.2% (active) in assay [6]. For the same compound, the growth in assay [7] was 13.3%; in [8], -1.6% (active); in assay [9], 1.86% (active); in assay [10] it was -8.64% (active); in assay [11], 8.77% (active); in assay [18], 19.1%. Moreover, the growth in assay [13] is 4.21% (active); in assay [19], -31.4% (active); in [14] it was 9.25% (active); in [15], -34.3% (active); in assay [16], -12.2% (active); in assay [17] it was 5.27% (active).

As for `CC(=O)Oc1ccccc1C(=O)N=C1[Se]CCN1C(=O)c1ccccc1OC(C)=O`, the growth in assay [1] was 0.294% (active); in [2], -48.4% (active); in assay [3], -21.7% (active); in assay [4], -48.1% (active); in assay [5] it was -7.43% (active); in assay [6], -72.4% (active). For the same compound, the growth in [7] was -6.48% (active); in assay [8], -52.6% (active); in [9], -95.8% (active); in assay [10], -26.9% (active); in assay [11], -44.2% (active); in [18], 8.83% (active). The growth was -22.2% (active) in assay [13]; -72.5% (active) in [19]; -77.1% (active) in assay [14]; -67.6% (active) in assay [15]; -79.4% (active) in assay [16]; -57.7% (active) in assay [17].

For `CCc1nc2cc(/C=C/C(=O)NO)ccc2c(=O)n1CCc1ccc(OC)cc1`, the growth in assay [1] is 24.5%; in [2], 50%; in assay [3], 29.9%; in assay [4], 16.6%; in assay [5], 13%; in assay [6], 22.5%. Besides, the growth in assay [7] was 15.2%; in [8] it was 24.1%; in [9] it was 21%; in assay [10], -2.84% (active); in assay [11], 7.21% (active); in assay [18], 8.06% (active). The growth in assay [13] was 16.8%; in assay [19], -25% (active); in assay [14], 26.4%; in assay [15], 21.3%; in assay [16], 26.5%; in assay [17] it was 16.3%.

On to `Cc1nn(-c2nc3ccccc3[nH]2)c2c1C(c1ccc(O)cc1)CC(=O)N2` (centres undefined), for which the growth in assay [1] was 74.9%; in [2] it was 96.9%; in [3], 104%; in assay [4], 93.1%; in [5], 57.4%; in [6], 99.3%. Further, the growth was 52% in [7]; 61.3% in assay [8]; 115% in assay [9]; 103% in assay [10]; 99.5% in assay [11]; 97.8% in assay [18]. Moreover, the growth in [12] was 100%; in [13], 71.9%; in [14] it was 74%; in [15], -16.2% (active); in [16], 95.4%; in assay [17], 72%.

Turning to `C=C1[C@@H](O)C[C@H]2C(C)(C)C[C@H](Cl)C[C@]2(C)[C@H]1C[C@H](O)[C@H]1CC(=O)NC1=O`, the growth in [1] was -36.2% (active); in assay [2] it was -25.8% (active); in assay [3], -8.41% (active); in [4], -38.4% (active); in assay [5], -11.5% (active); in assay [6] it was -13.5% (active). The growth in [7] was -36.8% (active); in [8] it was -14.1% (active); in assay [9], -33.2% (active); in [10], -62.5% (active); in assay [11], -29.1% (active); in [18] it was 1.91% (active). In addition, the growth was -31% (active) in assay [13]; -63.2% (active) in assay [19]; -20.8% (active) in [14]; -29.2% (active) in [15]; -35.4% (active) in assay [16]; -75.5% (active) in assay [17].
